Compound activity as filed in PubChem BioAssay.
ELG1 DNA repair – blocks ELG1-dependent DNA repair in HEK293T cells; HEK293T ELG1-luciferase reporter, luminescence, 16 h; DNA damage induced by 5-fluorouridine; Potency, µM (top dose mostly 46.1 µM), hits mostly inhibitors; 2.3% of 330,000 active; further: nearly all actives have a fitted effect of over 55% in size
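Overnight (16 hr) co-exposure of 2,000 cells/well to 5-fluorouridine and compound at 37 °C preceded detection. Luciferase was quantified via ONE-Glo luminescence; loss of signal denotes inhibition.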
BRCA1 expr up – activators of BRCA1 expression; MCF7-BRCA1-FFLuc reporter, luminescence, 48 h; response scale: scaled: vehicle 0%, 10 µM genistein 100%; 1.1% of 380,000 active; Potency, µM (top dose mostly 46.1 µM), hits mostly activators; further: nearly all actives have a fitted effect of over 80% in size
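Quantitative HTS in MCF7 cells stably reporting BRCA1 expression via firefly luciferase. Compound treatment lasts 48 h at 37 °C in phenol-red free MEM. Activation is expressed relative to genistein at 10 microM and DMSO.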
IL-2 act – activates IL-2 in a cell-based reporter assay | AID 652025 | 0.065% of 360,000 active | activation, % (series mostly up to about 46 µM) | IL-2 activation reporter assay, cell-based qHTS; stimulated with anti-CD3/CD4/CD28 beads; in transgenic mouse T cells; in the data active means activation above about 50%; inconclusive means mostly about 30% to 49%
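EGFP and DsRed fluorescence is measured by plate cytometry in unstimulated transgenic mouse T cells exposed to compound for 60 minutes, then stimulated 18 hours at 37 degrees C with anti-CD3/anti-CD4 beads plus anti-CD28.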
Nrf2 activator – activators of Nrf2 (ARE) signaling. AID 624171. 0.31% of 410,000 active. Potency, µM (doses to about 46.1 µM), usual class: activators. AREc32 ARE-luciferase reporter (MCF7-derived line), luminescence, 24 h; further: nearly all actives have a fitted effect of over 65% in size
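ARE-driven firefly luciferase activity in AREc32 cells measured after a 24 hr compound exposure at 37 deg C, using Steady-Glo reagent and a 30 min room-temperature hold.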
ELG1 FLuc counter – luciferase inhibition in cell-free luciferin readout for ELG1 hits | Potency, µM (highest dose often 46.1 µM), usual class: inhibitors | cell-free firefly luciferase luminescence counter-screen, ViewLux | shares compounds with ELG1 DNA repair | 3% of 350 active
ELG1-Luc inh – human ELG1 repair inhibition, luciferase-tagged ELG1 confirmation; shares compounds with ELG1 DNA repair; 68% of 670 active; Potency, µM (titrated, usually from 46.1 µM), most hits filed as inhibitors; HEK293T ELG1-luciferase levels, luminescence; cells co-treated with 5-fluorouridine; AID 624248; further: nearly all actives have a fitted effect of over 55% in size
ELG1-Luc MMS – confirmation of human ELG1 repair inhibitors, MMS stimulated; shares compounds with ELG1 DNA repair; HEK293T luciferase-tagged ELG1 level, MMS stimulated; Potency, µM (titrated, usually from 46.1 µM), actives largely listed as inhibitors; 53% of 670 active; AID 624249; further: nearly all actives have a fitted effect of over 60% in size
ELG1 5FU viab – confirmation of ELG1 repair inhibitors: viability with 5FU | Potency, µM (top dose mostly 46.1 µM), usual class: cytotoxic | 670 tested, under 10 active | shares compounds with ELG1 DNA repair | cell viability with 5-FU, ELG1-dependent repair;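 further: ELG1-luc HEK293T cells cotreated with 5-fluorouridine at 10 µM final; viability measured 16 h after compound addition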
ELG1 MMS cell – confirmation of ELG1 repair inhibitors: viability with MMS; shares compounds with ELG1 DNA repair; Cell viability with MMS, ELG1-dependent DNA repair; Potency, µM (titrated, usually from 46.1 µM), most hits filed as cytotoxic; 33% of 670 active;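 further: ELG1-luc HEK293T cells co-treated with 10 µM MMS; viability read 16 h after compound addition; nearly all actives have a fitted effect of over 60% in size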
Cell viab unstim – counter-screen for ELG1 repair inhibitors: unstimulated cell viability. Potency, µM (series often up to 45.9 µM), hits mostly cytotoxic. cell viability counter-screen, unstimulated, luminescence. AID 624252. shares compounds with ELG1 DNA repair. 8% of 900 active;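 further: compound exposure lasted 16 hours before reading; nearly all actives have a fitted effect of over 55% in size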
FLuc biochem – counter-screen for ELG1 repair inhibitors: firefly luciferase inhibition | shares compounds with ELG1 DNA repair | purified firefly luciferase, luminescence counter-screen | Potency, µM (highest dose often 57.5 µM), hits mostly inhibitors | 10% of 350 active | AID 624253
Numbers stand for hits; – = inactive; ? = inconclusive; · = no result shown. In the library only some 3.1% were active in any assay of this set; here they are far more common. Unless noted, the call rests on the fitted dose curve; in most records, active means well fitted curve in the direction sought with a large enough effect; inconclusive means small, poorly fitted or top-dose-only effect, or another doubt; inactive means no such curve, though single readings can be large; an effect the other way counts as inactive or inconclusive.

SMILES | ELG1 DNA repair | BRCA1 expr up | IL-2 act | Nrf2 activator | ELG1 FLuc counter | ELG1-Luc inh | ELG1-Luc MMS | ELG1 5FU viab | ELG1 MMS cell | Cell viab unstim | FLuc biochem
CCn1cc(C(=O)NCC(OC)OC)c(=O)c2cc(S(=O)(=O)N3CCC(C)CC3)ccc21 | 2.6µM | – | – | – | · | 16µM | 16µM | – | ? | 16µM | ·
O=C(/C=C/C#Cc1cccc(NS(=O)(=O)c2ccccc2)c1)NO | · | · | · | · | · | · | · | · | · | ? | ·
O=C(OCc1cc(=O)n2nc(-c3cccs3)sc2n1)c1ccc(Cl)cc1 | · | – | · | – | · | · | · | · | · | · | ·
CCC(C)(C)C1CCc2nc3ccccc3c(C(=O)OC(C)C(=O)Nc3c(C)n(C)n(-c4ccccc4)c3=O)c2C1 (centres undefined) | 4.1µM | – | – | – | · | 2.2µM | 25µM | ? | – | ? | ·
COc1cccc(CNC(=O)c2cccc(S(=O)(=O)N3CCN(c4ccc(F)cc4)CC3)c2)c1 | ? | – | – | – | · | · | · | · | · | · | ·
N#C/C(=C\c1ccc(N2CCCCC2)o1)C(N)=O | ? | – | – | – | · | · | · | · | · | · | ·
COc1cc2c(cc1OC)CN(C(=O)c1nn(Cc3ccccc3)c(=O)c3ccccc13)CC2 | 2.6µM | – | – | – | · | 1.1µM | ? | ? | ? | ? | ·
COc1ccc(-c2cc(C(F)(F)F)n3ncc(C(=O)NCC4CCCO4)c3n2)cc1OC (centres undefined) | 0.58µM | – | – | – | – | 0.89µM | – | ? | – | – | –
O=C(Nc1nnc([C@@H]2C[C@H](O)[C@@H](CO)O2)s1)c1ccccc1Cl | · | – | – | – | · | · | · | · | · | · | ·
Fc1ccc(CSc2nnc(-c3cccs3)o2)cc1 | ? | ? | – | – | · | · | · | · | · | · | ·
Cc1c(=O)n(OCc2ccccc2)c2ccccc2[n+]1[O-] | – | – | – | ? | · | · | · | · | · | · | ·
CCCCN(CCCC)c1nc(-c2ccccc2)nc2ccccc12 | · | · | · | – | · | · | · | · | · | · | ·
OC(CNc1nc(-c2cccnc2)nc2ccccc12)c1ccccc1 (centres undefined) | 12µM | – | – | – | – | 11µM | 22µM | – | ? | ? | –
COc1ccc(-c2cc(C(F)F)n3ncc(C(=O)Nc4ccc(C(=O)N5CCOCC5)cc4)c3n2)cc1 | 2.6µM | – | – | – | · | 2.8µM | – | ? | – | ? | ·
c1ccc2c(c1)CCN(c1nc(CN3CCOCC3)nc3sc4c(c13)CCCC4)C2 | 10µM | – | – | – | – | 10µM | ? | ? | – | – | –
O=C(C1=C[C@H](c2ccc3c(c2)OCO3)C[C@H](OCCCCO)O1)N1CCN(Cc2ccc3c(c2)OCO3)CC1 | ? | – | – | – | · | · | · | · | · | · | ·
O=c1cc(-c2ccccc2)oc2ccc(Br)cc12 | ? | ? | – | ? | · | · | · | · | · | – | ·
CCN(CC)Cc1c(O)ccc2c([N+](=O)[O-])c(C)n(-c3ccc(OC)cc3)c12 | 2.3µM | – | – | – | · | 4µM | ? | – | – | – | ·
CCCCn1c(Oc2cccc(C(=O)OC)c2)nc2c1c(=O)n(C)c(=O)n2C | · | · | · | – | · | · | · | · | · | · | ·
Cc1ccc(C)c(OCCCn2c(-c3ccc(Cl)cc3)nc3ccccc3c2=O)c1 | · | · | · | – | · | · | · | · | · | · | ·
Cn1c(=O)c2c(nc(NCCCO)n2CCc2ccccc2)n(C)c1=O | – | – | – | – | · | · | · | · | · | · | ·
COc1cccc(CN(C)C(=O)C(CCSC)NS(=O)(=O)c2ccc3c(c2)OCCO3)c1OC (centres undefined) | 4.6µM | – | – | – | · | 11µM | 8.9µM | – | ? | ? | ·
Cc1ccc(OCc2cc(C(=O)N3CCN(C)C[C@@H]3c3ccccc3)no2)cc1C | ? | ? | – | – | · | · | · | · | · | · | ·
CCC(C)(C)n1nnnc1C(c1cc2cccc(C)c2[nH]c1=O)N1CCCC1 (centres undefined) | – | – | – | – | · | · | · | · | · | · | ·
Cc1ccc(C)c(-n2cc(-c3ccccc3)nc2SCC(=O)Nc2ccccc2)c1 | · | · | · | – | · | · | · | · | · | · | ·
CCc1ccccc1NC(=O)CCn1cccn1 | · | · | · | – | · | · | · | · | · | · | ·
CC(C)c1nn2c(=O)cc(COC(=O)c3cccc(NC(=O)CCc4ccccc4)c3)nc2s1 | · | · | · | – | · | · | · | · | · | · | ·
